Experiment in all cases: NCI-60 one-dose screen, 48 h (100 = growth as untreated, 0 = no growth, -100 = all killed)
Common to all, as to conditions: 10 µM unless noted

Test [1] concerns NCI-H23 lung.
The test system of test [2] is NCI-H226 lung.
Test [3] concerns NCI-H322M lung.
For test [4], the system named is HOP-62 NSCLC.
Test [5] concerns NCI-H460 lung.
Test [6] concerns HOP-92 NSCLC.
Test [7] deals with NCI-H522 lung.
In test [8] the test system is A549/ATCC NSCLC.
Test [9] relates to 786-0 renal.
Test [10] concerns COLO 205 colon.
The subject of test [11] is DU-145 prostate.
Test [12] concerns K-562 leukemia.
The test system of test [13] is MALME-3M melanoma.
Test [14] has as its system MDA-MB-231 breast.
Test [15] concerns RXF 393 renal.
For test [16], the system named is SF-268 CNS.
In test [17] the test system is SF-295 CNS.
Test [18] relates to SF-539 CNS.
Test [19] concerns UACC-257 melanoma.
The subject of test [20] is M14 melanoma.

Compounds without any hit were thinned out: in the full panel of roughly 83,000, 20% have a hit.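 Step 1: grow cells in 96-well plates. Step 2: add test compound at a single concentration. Step 3: incubate 48 h. Step 4: record percent growth.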 A number with no mark means an inactive call. Active and inactive are the calls of the source. How the source made its calls: active means growth percent below 10; inactive means the rest.

Turning to `C#C[C@]1(O)CC[C@H]2[C@@H]3CC=C4c5sc(Nc6cc(F)ccc6F)nc5CC[C@]4(C)[C@H]3CC[C@@]21C`, the growth in test [1] was 4.23% (active); in test [2] it was 49%; in test [3] it was 50.9%; in [4] it was 0.529% (active); in [5], -54.4% (active); in [6], 13.1%. Moreover, the growth in test [7] is 1.36% (active); in test [8], 56.7%; in test [9] it was -71.9% (active); in [10], 8.29% (active); in test [11], -30.6% (active); in test [12], 4.14% (active). Besides, the growth in [13] is -19.9% (active); in [14], -20.6% (active); in test [15], -58.5% (active); in test [16], 0.557% (active); in [17] it was -41.9% (active); in [18], -88.7% (active). The results for the growth in test [19] and in test [20] were 0.483% (active) and -22.1% (active), respectively.
With `N#Cc1cccc(NC(=O)c2cc(-c3ccc(F)cc3F)ccc2O)c1`, the growth in test [1] was 1.56% (active); in test [2], 3.58% (active); in test [3], 1.78% (active); in [4], 23%; in [5], 6.49% (active); in test [6] it was -24.2% (active). The growth in [7] was -3.38% (active); in test [8], 27.3%; in test [9], 31.1%; in test [10] it was 107%; in test [11] it was 18.4%; in test [12], 13.3%. Also, the growth in [13] was -25.1% (active); in [14], -2.77% (active); in test [15] it was 3.07% (active); in [16], 14.5%; in test [17], 80.5%; in [18] it was 16.3%. Further, the growth was -10% (active) in test [19] and 23.6% in test [20].
Turning to `O=C(Cc1ccc(F)c(Cl)c1)Nc1cc(C2(C(F)(F)F)CC2)nn1Cc1ccccc1`, the growth was 55.3% in test [1]; 43.2% in test [2]; 89.6% in test [3]; -32.7% (active) in [4]; 79% in [5]; -19.5% (active) in [6]. Also, the growth is 58.2% in [7]; 60.3% in test [8]; 34.6% in test [9]; 66.3% in test [10]; 89.8% in test [11]; 77.1% in [12]. Also, the growth is 60.4% in [13]; 14.1% in [14]; -23.5% (active) in [15]; 17.1% in test [16]; 24.8% in test [17]; 50.6% in test [18]. In addition, the growth is 91.1% in test [19] and 70.8% in test [20].
Consider `O=C(S)CNC(=O)c1ccccc1`, for which the growth was 94.3% in [1]; 101% in test [2]; 95.1% in [3]; 92.7% in test [4]; 105% in test [5]; 74.7% in test [6]. Moreover, the growth is 86.4% in [7]; 99.8% in test [8]; 98.1% in test [9]; 107% in test [10]; 98.8% in test [11]; 95.1% in test [12]. The growth in test [13] was 84.2%; in [14], 97.6%; in [15], 92.7%; in test [16], 86.5%; in [17] it was 111%; in [18], 93.4%. Besides, the growth in [19] is 98%; in test [20], 95.9%.
In the case of `NCCCNc1nc2ccccc2c2c(=O)c3cc(F)cc(F)c3sc12`, the growth in test [1] was 84%; in test [2] it was 92.5%; in test [3], 84.5%; in [4] it was 78.9%; in [5], -75.1% (active); in test [6], 36%. Further, the growth in [7] is 92.7%; in test [8], 78.1%; in test [9], -88.8% (active); in [10], 63.6%; in test [11] it was 73.4%; in test [12], -42.9% (active). For the same molecule, the growth in [13] is 73.6%; in test [14], 18.2%; in [15] it was 63.6%; in test [16], 81.7%; in [17], 105%; in [18], -92.3% (active). The growth was 100% in test [19] and -85.2% (active) in test [20].
With `COc1ccc2cc(C(C)C(=O)Nc3ccc(-c4n[nH]c(=S)n4C4CCCCC4)cc3)ccc2c1` (stereo not given), the growth in [1] was 90.2%; in [2] it was 95.3%; in [3], 114%; in test [4], 84.3%; in [5] it was 43.2%; in [6], 43.4%. Further, the growth in test [7] was 64.8%; in test [8], 41.2%; in [9], 78.4%; in test [10] it was 75.5%; in test [11], 89.1%; in test [12], 63.9%. For the same molecule, the growth was 124% in test [13]; 75.9% in [14]; 91.1% in test [15]; 65.5% in [16]; 60.7% in test [17]; 83.8% in test [18]. Besides, the growth in test [19] was 76.7%; in [20], 63.2%.
Turning to `CN1CCN(Cc2ccc(NC(=O)c3cncc(C#Cc4cnccc4C#N)c3)cc2C(F)(F)F)CC1`, the growth in test [1] is 49.2%; in [2] it was 40.4%; in test [3], 99.4%; in test [4], 76.8%; in test [5], 59.2%; in test [6], 36%. In addition, the growth is 66.7% in test [7]; 90.4% in test [8]; 101% in [9]; 24.6% in test [10]; 65.3% in test [11]; 8.21% (active) in test [12]. Besides, the growth in test [13] was 17.2%; in test [14] it was 68.6%; in test [15] it was 76.6%; in test [16], 89.9%; in test [17], 96.3%; in test [18] it was 42%. For the same molecule, the figures for the growth in test [19] and in [20] were 41.1% and 25.4%, respectively.

For the origin of these results see PubChem BioAssay (NCI).
